Source: publication PMC5540273 (PLoS ONE, 2017)

Assays:
Conditions in all cases: concentration: 1 μM, replicates: in singlicate; n = 1
EPHA7 = test system: EPHA7
EPHA8 = test system: EPHA8
EPHB1 = test system: EPHB1
EPHB2 = test system: EPHB2
EPHB3 = test system: EPHB3
EPHB4 = test system: EPHB4
EPHB6 = test system: EPHB6
ERBB2 = test system: ERBB2
ERBB3 = test system: ERBB3
ERBB4 = test system: ERBB4
ERK1 = test system: T1, ERK1
T1 construct: gene MAPK3

ERK2 = test system: T2, ERK2
T2 construct: gene MAPK1

ERK3 = test system: T3, ERK3
T3 construct: gene MAPK6

ERK4 = test system: T4, ERK4
T4 construct: gene MAPK4

ERK5 = test system: T5, ERK5
T5 construct: gene MAPK7

ERK8 = test system: T6, ERK8
T6 construct: gene MAPK15

ERN1 = test system: ERN1
FAK = test system: T7, FAK
T7 construct: gene PTK2

FER = test system: FER
FES = test system: FES
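Further: KINOMEscan kinase panel screen.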

SMILES: Cc1ccc(-c2ccc3occ(-c4ccc(S(C)=O)cc4)c3c2)nn1 (centres unmarked)
- %Inh (EPHA7): 0%
- %Inh (EPHA8): 0%
- %Inh (EPHB1): 0%
- %Inh (EPHB2): 14%
- %Inh (EPHB3): 14%
- %Inh (EPHB4): 6%
- %Inh (EPHB6): 0%
- %Inh (ERBB2): 0%
- %Inh (ERBB3): 0%
- %Inh (ERBB4): 3%
- %Inh (ERK1): 0%
- %Inh (ERK2): 7%
- %Inh (ERK3): 0%
- %Inh (ERK4): 0%
- %Inh (ERK5): 0%
- %Inh (ERK8): 1%
- %Inh (ERN1): 1%
- %Inh (FAK): 0%
- %Inh (FER): 0%
- %Inh (FES): 5%

SMILES: c1ccc(Oc2ccc(Nc3ccnc4cc(-c5ccc(CN6CCCCC6)o5)ccc34)cc2)nc1 [GW567143]
- %Inh (EPHA7): 0%
- %Inh (EPHA8): 12%
- %Inh (EPHB1): 6%
- %Inh (EPHB2): 0%
- %Inh (EPHB3): 4%
- %Inh (EPHB4): 7%
- %Inh (EPHB6): 66%
- %Inh (ERBB2): 18%
- %Inh (ERBB3): 96%
- %Inh (ERBB4): 51%
- %Inh (ERK1): 13%
- %Inh (ERK2): 0%
- %Inh (ERK3): 0%
- %Inh (ERK4): 0%
- %Inh (ERK5): 0%
- %Inh (ERK8): 0%
- %Inh (ERN1): 26%
- %Inh (FAK): 0%
- %Inh (FER): 4%
- %Inh (FES): 0%

SMILES: CCn1cnc2c(NCc3ccccc3)ncnc21 [SKF-96418]
- %Inh (EPHA7): 0%
- %Inh (EPHA8): 0%
- %Inh (EPHB1): 0%
- %Inh (EPHB2): 0%
- %Inh (EPHB3): 0%
- %Inh (EPHB4): 0%
- %Inh (EPHB6): 0%
- %Inh (ERBB2): 24%
- %Inh (ERBB3): 28%
- %Inh (ERBB4): 4%
- %Inh (ERK1): 0%
- %Inh (ERK2): 0%
- %Inh (ERK3): 7%
- %Inh (ERK4): 17%
- %Inh (ERK5): 0%
- %Inh (ERK8): 4%
- %Inh (ERN1): 19%
- %Inh (FAK): 0%
- %Inh (FER): 0%
- %Inh (FES): 3%

SMILES: Cl.N#CCc1ccc(Nc2nccc(Nc3ccc(Oc4ccccc4)cc3)n2)cc1 [GW639905]
- %Inh (EPHA7): 0%
- %Inh (EPHA8): 0%
- %Inh (EPHB1): 0%
- %Inh (EPHB2): 6%
- %Inh (EPHB3): 0%
- %Inh (EPHB4): 0%
- %Inh (EPHB6): 46%
- %Inh (ERBB2): 23%
- %Inh (ERBB3): 96.3%
- %Inh (ERBB4): 53%
- %Inh (ERK1): 0%
- %Inh (ERK2): 0%
- %Inh (ERK3): 0%
- %Inh (ERK4): 0%
- %Inh (ERK5): 0%
- %Inh (ERK8): 35%
- %Inh (ERN1): 10%
- %Inh (FAK): 0%
- %Inh (FER): 0%
- %Inh (FES): 0%

SMILES: CC(C)c1nc(-c2cccc(NS(=O)(=O)c3c(F)cccc3F)c2)c(-c2ccnc(Nc3ccc(N4CCOCC4)nc3)n2)s1.Cl [GSK1723980]
- %Inh (EPHA7): 0%
- %Inh (EPHA8): 93%
- %Inh (EPHB1): 24%
- %Inh (EPHB2): 0%
- %Inh (EPHB3): 0%
- %Inh (EPHB4): 0%
- %Inh (EPHB6): 97.4%
- %Inh (ERBB2): 86%
- %Inh (ERBB3): 97.8%
- %Inh (ERBB4): 95%
- %Inh (ERK1): 0%
- %Inh (ERK2): 0%
- %Inh (ERK3): 0%
- %Inh (ERK4): 0%
- %Inh (ERK5): 0%
- %Inh (ERK8): 97.9%
- %Inh (ERN1): 50%
- %Inh (FAK): 0%
- %Inh (FER): 49%
- %Inh (FES): 18%

SMILES: Cc1cc(-c2c(-c3ccc(F)cc3)ncn2CCCN2CCOCC2)nc(N)n1 [SB-222517]
- %Inh (EPHA7): 0%
- %Inh (EPHA8): 0%
- %Inh (EPHB1): 0%
- %Inh (EPHB2): 12%
- %Inh (EPHB3): 29%
- %Inh (EPHB4): 10%
- %Inh (EPHB6): 0%
- %Inh (ERBB2): 0%
- %Inh (ERBB3): 0%
- %Inh (ERBB4): 0%
- %Inh (ERK1): 4%
- %Inh (ERK2): 21%
- %Inh (ERK3): 0%
- %Inh (ERK4): 0%
- %Inh (ERK5): 0%
- %Inh (ERK8): 6%
- %Inh (ERN1): 0%
- %Inh (FAK): 0%
- %Inh (FER): 16%
- %Inh (FES): 35%

SMILES: O=C(Nc1n[nH]c2nc(-c3ccccc3)ccc12)C1CC1 [SB-708999]
- %Inh (EPHA7): 7%
- %Inh (EPHA8): 9%
- %Inh (EPHB1): 0%
- %Inh (EPHB2): 20%
- %Inh (EPHB3): 11%
- %Inh (EPHB4): 3%
- %Inh (EPHB6): 41%
- %Inh (ERBB2): 35%
- %Inh (ERBB3): 67%
- %Inh (ERBB4): 0%
- %Inh (ERK1): 0%
- %Inh (ERK2): 3%
- %Inh (ERK3): 46%
- %Inh (ERK4): 0%
- %Inh (ERK5): 0%
- %Inh (ERK8): 99.5%
- %Inh (ERN1): 0%
- %Inh (FAK): 0%
- %Inh (FER): 5%
- %Inh (FES): 5%

SMILES: COC(=O)Nc1nc2cc(Oc3ccc(NC(=O)Nc4cccc(SC)c4)cc3)ccc2[nH]1.Cl [GW697999]
- %Inh (EPHA7): 54%
- %Inh (EPHA8): 96.8%
- %Inh (EPHB1): 61%
- %Inh (EPHB2): 70%
- %Inh (EPHB3): 19%
- %Inh (EPHB4): 70%
- %Inh (EPHB6): 80%
- %Inh (ERBB2): 32%
- %Inh (ERBB3): 14%
- %Inh (ERBB4): 35%
- %Inh (ERK1): 0%
- %Inh (ERK2): 0%
- %Inh (ERK3): 0%
- %Inh (ERK4): 8%
- %Inh (ERK5): 0%
- %Inh (ERK8): 55%
- %Inh (ERN1): 0%
- %Inh (FAK): 0%
- %Inh (FER): 13%
- %Inh (FES): 0%

SMILES: O=C1NC(=O)C(c2ccccc2Cl)=C1Nc1cccc(Cl)c1 [SB-342409]
- %Inh (EPHA7): 15%
- %Inh (EPHA8): 19%
- %Inh (EPHB1): 8%
- %Inh (EPHB2): 12%
- %Inh (EPHB3): 13%
- %Inh (EPHB4): 15%
- %Inh (EPHB6): 0%
- %Inh (ERBB2): 0%
- %Inh (ERBB3): 0%
- %Inh (ERBB4): 9%
- %Inh (ERK1): 10%
- %Inh (ERK2): 0%
- %Inh (ERK3): 68%
- %Inh (ERK4): 17%
- %Inh (ERK5): 0%
- %Inh (ERK8): 61%
- %Inh (ERN1): 26%
- %Inh (FAK): 10%
- %Inh (FER): 0%
- %Inh (FES): 0%

SMILES: O=C(O)C(F)(F)F.O=c1[nH]ccc2nc(N[C@@H]3CCNC3)nc(Nc3cc(Cl)cc(Cl)c3)c12 [GSK2188764]
- %Inh (EPHA7): 1%
- %Inh (EPHA8): 5%
- %Inh (EPHB1): 28%
- %Inh (EPHB2): 1%
- %Inh (EPHB3): 4%
- %Inh (EPHB4): 6%
- %Inh (EPHB6): 17%
- %Inh (ERBB2): 4%
- %Inh (ERBB3): 0%
- %Inh (ERBB4): 0%
- %Inh (ERK1): 41%
- %Inh (ERK2): 51%
- %Inh (ERK3): 6%
- %Inh (ERK4): 37%
- %Inh (ERK5): 41%
- %Inh (ERK8): 15%
- %Inh (ERN1): 28%
- %Inh (FAK): 41%
- %Inh (FER): 55%
- %Inh (FES): 0%
